# Data published in PubChem BioAssay (NCATS).
# Results filed as inconclusive are left out. A call without a number means that no potency is given here. Calls of active or inactive are those of the source. Calls come from the whole dose curve.
# How the values were obtained:
# [1] = Primary qHTS for inhibitors of MERS-S pseudo-typed particle cell entry (AID 1479149); note: nearly all actives have a fitted effect of over 60% in size
# [2] = Primary qHTS for Vero E6 cytotoxicity: counterscreen for inhibitors of SARS-S pseudo-typed particle cell entry (AID 1479150)
# [3] = Cytotoxicity counterscreen for inhibitors of SARS-CoV-2 cell entry (AID 1645845); note: nearly all actives have a fitted effect of over 50% in size
# Procedure, shortened: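 HEK293-ACE2 cells (Expi293F stably expressing human ACE2) seeded overnight, then compound for 1 h plus 48 h at 37C. Viability as ATP content by luminescence; normalized to wells with cells and media-only wells.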
# [4] = Primary qHTS to identify inhibitors of SARS-CoV-2 cell entry (AID 1645846); details: activity change, negative = inhibition: at 57.1 µM (top of the series) unless noted; note: nearly all actives have a fitted effect of over 45% in size
# Procedure, shortened: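 Data are normalized to wells receiving SARS-CoV-2-S pseudoparticles and those given bald particles. Entry signal was luciferase luminescence in stable hACE2 Expi293F cells, 48 hr post-infection, after 1 hr compound pretreatment.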
Structure (SMILES),Potency [1],Potency [2],Potency [3],"activity change, negative = inhibition [4]"
CNS(=O)(=O)CCc1ccc2[nH]cc(C3CCN(C)CC3)c2c1,inactive,inactive,inactive,–
CC(C)NCC(O)COc1cccc2[nH]ccc12 (stereo unspecified),inactive,inactive,inactive,–
Cc1onc(-c2c(Cl)cccc2Cl)c1C(=O)N[C@@H]1C(=O)N2[C@@H]1SC(C)(C)[C@@H]2C(=O)O,inactive,inactive,inactive,–
CC#C[C@]1(O)CC[C@H]2[C@@H]3CCC4=CC(=O)CCC4=C3[C@@H](c3ccc(N(C)C)cc3)C[C@@]21C,inactive,inactive,inactive,–
CC(S)C(=O)NCC(=O)O (stereo unspecified),inactive,inactive,inactive,–
COc1cc2nc(N3CCN(C(=O)C4CCCO4)CC3)nc(N)c2cc1OC (stereo unspecified),inactive,inactive,inactive,-6.28%
CCCN(CCc1cccs1)[C@H]1CCc2c(O)cccc2C1,inactive,inactive,inactive,–
C[n+]1ccccc1/C=N/O,inactive,inactive,inactive,–
NS(=O)(=O)Cc1noc2ccccc12,inactive,inactive,inactive,–
CCCCc1ncc(/C=C(\Cc2cccs2)C(=O)O)n1Cc1ccc(C(=O)O)cc1,inactive,inactive,inactive,–
C[C@]12CC[C@@H]3c4ccc(O)cc4C[C@@H](CCCCCCCCCS(=O)CCCC(F)(F)C(F)(F)F)[C@H]3[C@@H]1CC[C@@H]2O (stereo partly specified),inactive,inactive,inactive,–
CN1CCc2cccc3c2[C@H]1Cc1ccc(O)c(O)c1-3,inactive,inactive,inactive,–
COCCCC/C(=N\OCCN)c1ccc(C(F)(F)F)cc1,inactive,inactive,inactive,2.14%
